Composite z-score and z-score data for 16 molecules are collected here from PubChem BioAssay.

SMILES strings stand for the structures. Active and inactive are the calls of the source.

Assay [1] is described as follows: small molecules captured by biotinylated probe aFSTL3 – biochemical, small-molecule microarray, fluorescence 635/667, stem cell growth factor project, primary screen (AID 1064).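 Also: measures binding of the biotinylated anti-FSTL3 antibody to printed compounds.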 The following applies: higher = more signal.
Assay [2] in a line: binders from COS7 lysate, DM2A8 probe, primary screen, torsin A project, cell lysate, small-molecule microarray, fluorescence 635/667 (AID 1065). The following applies: higher = more signal, COS7 lysate expressing mutant human TOR1A.
Assay [3] is described as follows: small molecules captured by biotinylated probe aFGF2 – biochemical, small-molecule microarray, fluorescence 635/667, stem cell growth factor project, primary screen (AID 1067).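 Also: measures binding of biotinylated aFGF2 protein to printed compounds on slides; z-score merges feature fluorescence and signal-to-noise across triplicate slides.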 The following applies: higher = more signal.
A short description of assay [4]: small molecules captured by biotinylated probe aFGF10 – biochemical, small-molecule microarray, fluorescence 635/667, stem cell growth factor project, primary screen (AID 1071).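 Also: score merges 667 nm spot intensity and signal to noise from triplicate slides.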 The settings on record: higher = more signal.
Assay [5] addresses Neurogenic locus notch homolog protein 2 (Homo sapiens) (UniProt Q04721). Description: small molecules binding Notch2 protein – biochemical, small-molecule microarray, 635 nm fluorescence, stem cell growth factors, primary screen (AID 1073). The settings on record: higher = more signal.
In assay [6] the target is Pro-neuregulin-1, membrane-bound isoform (Homo sapiens) (UniProt Q02297). Description: small molecules binding neuregulin-1 protein – biochemical, small-molecule microarray, fluorescence 635/667, psychiatric disease protein project, primary screen (AID 1075).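 Also: score combines 667 nm spot fluorescence with signal to noise.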 The following applies: NRG1 binding, 635 nm fluorescence, higher = more signal.
The subject of assay [7] is Neuregulin-1 EGF-like domain. Description: small molecules binding NRG1 EGF domain – biochemical, small-molecule microarray, 635 nm fluorescence, primary screen (AID 1081).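 Also: binding of the protein to compounds printed on small-molecule microarray slides.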 The following applies: higher = more signal.
Assay [8] can be described thus: FRG1 expression reporter modulators in myotubes – cell-based, C2C12 myotubes, firefly/Renilla luciferase, luminescence, FRG1 inhibition for FSHD, primary screen (AID 1084). The settings on record: FRG1 promoter luciferase, higher = more signal, called active from +8 up or from −8 down.
Assay [9] can be described thus: small molecules captured by biotinylated probe aFST – biochemical, small-molecule microarray, fluorescence 635/667, stem cell growth factor project, primary screen (AID 1086).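 Also: score merges 667 nm fluorescence with signal-to-noise of each printed compound spot.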 The settings on record: higher = more signal.
A short description of assay [10]: binders of probe aHhip on microarray, primary screen, stem cell growth factor project, biochemical, small-molecule microarray, fluorescence 635/667 (AID 1087).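 Also: score merges spot fluorescence at 667nm with spot signal to noise ratio.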 The settings on record: higher = more signal.

Chain of Neurogenic locus notch homolog protein 2 (Homo sapiens) (Q04721 whole entry, looked up, canonical isoform): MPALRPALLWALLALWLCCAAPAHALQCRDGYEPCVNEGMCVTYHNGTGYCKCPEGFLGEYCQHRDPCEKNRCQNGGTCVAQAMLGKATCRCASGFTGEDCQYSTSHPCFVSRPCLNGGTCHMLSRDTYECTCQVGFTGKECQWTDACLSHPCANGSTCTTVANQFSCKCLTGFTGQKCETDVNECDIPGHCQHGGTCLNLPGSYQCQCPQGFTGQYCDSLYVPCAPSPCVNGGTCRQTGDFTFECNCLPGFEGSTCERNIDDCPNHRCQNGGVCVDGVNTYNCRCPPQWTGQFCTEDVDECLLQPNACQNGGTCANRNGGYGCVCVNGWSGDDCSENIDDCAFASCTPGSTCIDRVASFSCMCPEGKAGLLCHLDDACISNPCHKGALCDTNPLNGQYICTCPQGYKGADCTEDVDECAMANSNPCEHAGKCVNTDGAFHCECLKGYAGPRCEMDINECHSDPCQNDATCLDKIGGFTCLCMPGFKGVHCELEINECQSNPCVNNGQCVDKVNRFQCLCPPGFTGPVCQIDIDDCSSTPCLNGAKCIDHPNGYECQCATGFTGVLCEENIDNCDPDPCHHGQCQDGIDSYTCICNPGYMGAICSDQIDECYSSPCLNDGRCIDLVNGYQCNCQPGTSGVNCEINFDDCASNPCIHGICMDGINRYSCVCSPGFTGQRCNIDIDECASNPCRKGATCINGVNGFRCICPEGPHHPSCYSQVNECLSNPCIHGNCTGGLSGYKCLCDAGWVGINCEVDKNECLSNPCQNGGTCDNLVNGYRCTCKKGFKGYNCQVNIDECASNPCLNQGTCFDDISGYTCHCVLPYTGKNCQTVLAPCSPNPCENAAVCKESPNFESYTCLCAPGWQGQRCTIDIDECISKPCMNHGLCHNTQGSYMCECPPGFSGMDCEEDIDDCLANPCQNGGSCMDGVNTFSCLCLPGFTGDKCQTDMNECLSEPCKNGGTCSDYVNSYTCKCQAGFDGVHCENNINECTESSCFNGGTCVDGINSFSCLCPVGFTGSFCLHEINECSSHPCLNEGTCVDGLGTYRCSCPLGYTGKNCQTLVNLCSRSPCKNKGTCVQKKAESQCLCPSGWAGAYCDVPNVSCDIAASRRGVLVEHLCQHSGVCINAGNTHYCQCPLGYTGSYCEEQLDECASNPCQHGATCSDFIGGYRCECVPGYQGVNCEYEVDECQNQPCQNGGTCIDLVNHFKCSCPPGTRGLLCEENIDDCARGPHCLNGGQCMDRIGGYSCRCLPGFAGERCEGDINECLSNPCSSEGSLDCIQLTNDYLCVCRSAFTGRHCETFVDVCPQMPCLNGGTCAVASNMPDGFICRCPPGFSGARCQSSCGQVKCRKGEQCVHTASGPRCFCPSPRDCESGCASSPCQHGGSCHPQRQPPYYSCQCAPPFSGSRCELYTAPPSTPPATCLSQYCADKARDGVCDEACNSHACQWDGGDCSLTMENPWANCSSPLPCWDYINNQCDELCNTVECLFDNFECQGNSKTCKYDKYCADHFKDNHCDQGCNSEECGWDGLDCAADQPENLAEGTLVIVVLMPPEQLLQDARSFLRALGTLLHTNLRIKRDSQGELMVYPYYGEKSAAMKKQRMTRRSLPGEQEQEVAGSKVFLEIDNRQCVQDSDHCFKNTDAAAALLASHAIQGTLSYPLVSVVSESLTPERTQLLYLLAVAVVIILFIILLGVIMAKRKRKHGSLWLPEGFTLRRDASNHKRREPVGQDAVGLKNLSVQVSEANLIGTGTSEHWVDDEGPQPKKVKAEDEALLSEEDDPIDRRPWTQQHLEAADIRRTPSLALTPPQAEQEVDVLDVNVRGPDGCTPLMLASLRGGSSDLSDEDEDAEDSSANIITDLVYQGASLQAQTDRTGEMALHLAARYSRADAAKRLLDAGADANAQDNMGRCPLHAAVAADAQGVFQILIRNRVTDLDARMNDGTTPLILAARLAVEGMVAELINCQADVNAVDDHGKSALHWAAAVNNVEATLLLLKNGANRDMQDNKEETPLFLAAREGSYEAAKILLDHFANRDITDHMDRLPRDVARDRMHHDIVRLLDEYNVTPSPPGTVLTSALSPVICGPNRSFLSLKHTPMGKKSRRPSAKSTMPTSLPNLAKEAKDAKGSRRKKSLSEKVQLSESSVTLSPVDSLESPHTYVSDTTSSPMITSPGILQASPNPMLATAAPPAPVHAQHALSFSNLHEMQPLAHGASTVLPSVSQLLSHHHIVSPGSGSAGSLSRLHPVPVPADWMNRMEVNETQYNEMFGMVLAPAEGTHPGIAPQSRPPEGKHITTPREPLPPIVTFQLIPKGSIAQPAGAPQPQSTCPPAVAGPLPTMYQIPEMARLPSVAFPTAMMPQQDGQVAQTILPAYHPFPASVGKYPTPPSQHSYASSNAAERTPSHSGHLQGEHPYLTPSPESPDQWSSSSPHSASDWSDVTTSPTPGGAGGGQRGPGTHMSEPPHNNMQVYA
Chain of Pro-neuregulin-1, membrane-bound isoform (Homo sapiens) (Q02297 whole entry, looked up, the tested form may be a part, canonical isoform): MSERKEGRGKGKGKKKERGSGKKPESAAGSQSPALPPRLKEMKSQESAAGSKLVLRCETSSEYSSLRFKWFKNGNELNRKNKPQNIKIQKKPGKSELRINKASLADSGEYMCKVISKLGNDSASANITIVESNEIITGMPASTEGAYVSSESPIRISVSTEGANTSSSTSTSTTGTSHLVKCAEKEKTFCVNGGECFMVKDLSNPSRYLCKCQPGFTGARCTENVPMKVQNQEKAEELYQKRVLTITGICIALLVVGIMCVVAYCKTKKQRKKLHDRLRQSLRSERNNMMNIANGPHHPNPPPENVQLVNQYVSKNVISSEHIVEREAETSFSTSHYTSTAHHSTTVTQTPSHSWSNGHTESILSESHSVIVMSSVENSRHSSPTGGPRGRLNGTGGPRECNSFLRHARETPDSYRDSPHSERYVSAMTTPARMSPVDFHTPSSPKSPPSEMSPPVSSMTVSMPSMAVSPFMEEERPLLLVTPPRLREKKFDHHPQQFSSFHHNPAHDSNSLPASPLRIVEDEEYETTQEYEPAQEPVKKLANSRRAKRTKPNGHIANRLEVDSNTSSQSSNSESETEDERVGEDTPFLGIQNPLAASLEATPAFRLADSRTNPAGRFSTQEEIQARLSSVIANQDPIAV

Consider `C=CCN1C(=O)[C@]2(CC=C)N=C(c3ccc(OCCCO)cc3)O[C@@H]2c2ccccc21`, for which the composite z-score stood at 0.967 in assay [1]; 0.194 in [2]; 0.123 in assay [3]; 0.0547 in assay [4]; 1.05 in [5]; 1.03 in assay [6]. The figures for the composite z-score in assay [7], in assay [9] and in assay [10] were 1.26, 0.61 and 0.0327, respectively. Also, in assay [8], the z-score is -1.86 (inactive).

For `CN1C(=O)C2C(C1=O)C1C=C(c3ccc(CO)cc3)C2C(c2cccs2)N1Cc1cccc(OC(F)(F)F)c1` (stereo not given), the composite z-score is -0.16 in assay [1]; 0.669 in [2]; -0.109 in [3]; 0.432 in assay [4]; 1.25 in assay [5]; 1.87 in assay [6]. In addition, the composite z-score in assay [7] stood at 1.35; in [9], 0.875; in assay [10] it was 0.0505. Moreover, in assay [8], the z-score was 0.785 (inactive).

Take `CO[C@H]1O[C@H](CO)[C@@H](OC(=O)Nc2ccc(C(F)(F)F)cc2)[C@H](OC(=O)Nc2ccc3c(c2)OCO3)[C@H]1OC(=O)Nc1ccc2c(c1)OCO2`: the composite z-score amounted to 0.303 in [1]; 1.15 in [2]; 0.0557 in assay [3]; 0.794 in assay [4]; 1.41 in assay [5]; 1.6 in [6]. The composite z-score stood at 1.3 in [7], 0.557 in [9] and 0.176 in [10]. In assay [8], the z-score was 6.45 (inactive).

For the molecule `O=C1C2C=CC(C(O)c3cc(C(F)(F)F)cc(C(F)(F)F)c3)N(Nc3ccc([N+](=O)[O-])cc3)C2C(=O)N1c1ccccc1` (stereo not given), the composite z-score is -0.25 in assay [1]; 0.466 in [2]; 0.0678 in assay [3]; 0.94 in assay [4]; 1.67 in [5]; 1.86 in assay [6]. Also, the composite z-score is 1.17 in assay [7], 0.598 in assay [9] and -0.166 in assay [10]. Further, in assay [8], the z-score was 0.0404 (inactive).

Consider `C=C1C2CC3C(=C4C(CO[C@@H]4[C@H]4CCCN4S(=O)(=O)c4ccccc4[N+](=O)[O-])C4C(=O)N(C)C(=O)C34)CC2C(=O)N1C` (stereo not given in full), for which the composite z-score in assay [1] was -0.431; in assay [2], 0.315; in [3], -0.125; in assay [4], 0.36; in assay [5], 0.574; in assay [6], 1.12. Also, the results for the composite z-score in [7], in assay [9] and in [10] were 0.0641, 0.174 and 0.0024, respectively. Also, the z-score in assay [8] was 0.581 (inactive).

On to `C[n+]1ccc(CCCO)cc1`, for which the composite z-score was 1.03 in [1]; 1.06 in assay [2]; -0.044 in assay [3]; 0.0582 in assay [4]; -1.21 in assay [5]; -0.161 in [6]. Further, the composite z-score in assay [7] is 1.45; in assay [9], -0.311; in assay [10], 0.837. In addition, the z-score in assay [8] is 1.12 (inactive).

For the molecule `COc1c(C)cc(-c2cc3c(c(-c4ccccc4)n2)[Si](C(C)C)(C(C)C)OC3)cc1C`, the composite z-score was -0.0563 in assay [1]; -0.0385 in assay [2]; -0.241 in [3]; -0.304 in assay [4]; -0.181 in assay [5]; -0.112 in [6]. For the same molecule, the composite z-score in assay [7] was -1.15; in assay [9], -0.205; in assay [10], -0.0672. In assay [8], the z-score is -0.577 (inactive).

`C=CC1c2cc(O)c(OC)cc2CCN1Cc1sc2ccccc2c1Cl` (stereo not given): the composite z-score in [1] is 1.12; in [2] it was 0.396; in assay [3] it was -0.0316; in assay [4] it was 0.436; in assay [5], 1.2; in assay [6] it was 1.9. Besides, the figures for the composite z-score in assay [7], in assay [9] and in [10] were 1.23, 0.853 and -0.0237, respectively. Further, in assay [8], the z-score was -0.732 (inactive).

On to `COCCOC(=O)N1C(=O)[C@@]2(c3cc(C#Cc4ccc(OC)cc4)ccc31)[C@H](C(=O)N1CCN(c3ncccn3)CC1)[C@H]1C(=O)O[C@H](c3ccccc3)[C@H](c3ccccc3)N1[C@@H]2c1ccccc1OCCO`, for which the composite z-score was -0.0234 in [1]; 0.0841 in assay [2]; -0.124 in assay [3]; 0.475 in assay [4]; 0.711 in assay [5]; 0.0925 in [6]. Also, the figures for the composite z-score in assay [7], in assay [9] and in assay [10] were 1.02, 0.0402 and -0.0994, respectively. Also, the z-score in assay [8] is -0.425 (inactive).

In the case of `O=C1c2ccccc2[C@@]2(Cc3ccccc3N(C3CC3)C2=O)[C@H](c2ccc(CO)cc2)N1C1CCCCC1`, the composite z-score is -0.0266 in [1]; -0.625 in [2]; -0.0325 in assay [3]; -0.015 in assay [4]; -0.119 in assay [5]; 0.123 in assay [6]. For the same molecule, the composite z-score in assay [7] was -0.716; in assay [9], -0.0416; in [10], -0.0994. The z-score in assay [8] is 0.291 (inactive).

`COC(=O)[C@@]1(Cc2ccccc2)[C@H]2c3cc(C(=O)N4CCCC4)n(C[C@H](O)CO)c3C[C@H]2CN1C(=O)c1ccccc1`: the composite z-score in [1] was 0.52; in assay [2], -0.0861; in assay [3], -0.16; in assay [4], 0.0518; in [5], 1.58; in [6] it was 1.99. The results for the composite z-score in [7], in assay [9] and in assay [10] were 1.3, 0.348 and 0.0053, respectively. Further, the z-score in assay [8] is 0.593 (inactive).

With `O=C(NC1CC1)[C@@H]1c2ccccc2C(=O)N(Cc2ccccc2)[C@H]1c1ccc(CO)cc1`, the composite z-score in assay [1] was 0.176; in assay [2] it was -0.301; in [3], -0.0606; in assay [4], 0.207; in [5], -0.454; in assay [6], 1.4. Also, the figures for the composite z-score in assay [7], in assay [9] and in [10] were 1.4, 0.646 and -0.493, respectively. For the same molecule, the z-score in assay [8] was -2.71 (inactive).

As for `O=C1OC[C@@H](c2ccccc2)N2CC(/C=C/c3ccccc3)=CC12` (stereo not given in full), the composite z-score in [1] was 0.528; in assay [2], -0.477; in [3], -0.222; in assay [4], -0.77; in assay [5] it was -1.18; in [6], -0.586. Further, the composite z-score was 0.219 in [7], -1.31 in assay [9] and -0.268 in assay [10]. In [8], the z-score was -0.639 (inactive).

As to `COc1cc2c(cc1O)C(C)N(Cc1cc3c(cc1Br)OCO3)CC2` (stereo not given), the composite z-score in assay [1] is 0.731; in assay [2], -0.192; in assay [3], -0.0951; in assay [4], 0.0663; in assay [5], 0.511; in assay [6] it was 0.53. In addition, the composite z-score in assay [7] was 1.5; in assay [9], -0.175; in assay [10], 0.0749. The z-score in assay [8] was 0.0288 (inactive).

With `CC(C)CNC(=O)[C@@H]1c2ccccc2C(=O)N(Cc2cc(F)cc(C(F)(F)F)c2)[C@H]1c1ccc(CO)cc1`, the composite z-score in assay [1] was 0.366; in assay [2], -0.23; in assay [3], 0.0079; in [4], 0.207; in assay [5] it was 0.561; in assay [6] it was 0.38. The composite z-score in [7] was 1.23; in [9], 0.0604; in [10] it was -0.0237. Moreover, the z-score in [8] is -1.78 (inactive).

Take `COCCOC(=O)N1C(=O)[C@@]2(c3ccccc31)[C@H](C(=O)N1CCN(c3ncccn3)CC1)[C@H]1C(=O)O[C@H](c3ccccc3)[C@H](c3ccccc3)N1[C@@H]2c1ccc(OCCO)cc1`: the composite z-score turned out to be 0.213 in assay [1]; 0.295 in assay [2]; 0.0043 in assay [3]; 1.13 in assay [4]; 1.29 in assay [5]; 1.2 in [6]. Moreover, the composite z-score came out at 1.28 in [7], 0.593 in assay [9] and 0.388 in assay [10]. Also, in assay [8], the z-score is 0.795 (inactive).
